High-throughput results (PubChem)
DRD3 agonist: agonists of human D3 dopamine receptor; AID 652048; 410,000 tested, 0.58% active; D3R DiscoveRx beta-arrestin cells, luminescence, 90 min; max activation, %; in the data active means max activation above about 30%; further: 0% is about no effect
Target sequence (P35462 whole entry, looked up): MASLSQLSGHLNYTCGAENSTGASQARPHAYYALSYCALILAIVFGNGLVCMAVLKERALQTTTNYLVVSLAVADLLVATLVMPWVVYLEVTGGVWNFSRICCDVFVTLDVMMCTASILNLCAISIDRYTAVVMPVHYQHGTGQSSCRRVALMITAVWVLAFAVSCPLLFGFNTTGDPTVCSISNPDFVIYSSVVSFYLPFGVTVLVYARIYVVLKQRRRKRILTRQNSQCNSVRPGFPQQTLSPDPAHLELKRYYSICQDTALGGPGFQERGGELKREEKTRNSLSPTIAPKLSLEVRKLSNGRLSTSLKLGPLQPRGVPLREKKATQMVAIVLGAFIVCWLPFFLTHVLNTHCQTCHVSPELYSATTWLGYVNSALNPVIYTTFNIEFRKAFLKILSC
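Cells at 1500/well, incubated overnight, then treated with pinned compounds (dopamine as control) for 90 min at 37 degrees C. DiscoveRx reagent added for 30 - 60 minutes at room temperature; luminescence read.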
TDP1 cell CPT: DT40-hTDP1 cell growth loss with CPT; chicken DT40 Tdp1-/-;hTDP1 cells + 20 nM CPT, ATP luminescence, 48 h; 420,000 tested, 12% active; AID 686979; Potency, µM (titrated, usually from 46.2 µM), without a hit: at the top dose activity change, negative = growth inhibition, usual class: inhibitors; further: potency means the concentration at half of the fitted maximal effect; on the % scale 0 is the no-effect control and ±100 the full control effect; nearly all actives have a fitted effect of over 55% in size
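Chicken DT40 Tdp1-/- cells complemented with human TDP1, 400 cells/well, exposed to compounds plus 20 nM camptothecin for at least 48 h at 37 C; viability read as ATP content by CellTiter-Glo luminescence.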
ClpP mod: qHTS Assay for Activators of ClpP | 340,000 tested, 1.9% active | Potency, µM (titrated, usually from 57.5 µM), for inactives: at the highest dose activity change, negative = active | purified B. subtilis ClpP, FRET peptide cleavage, 20 min | AID 651965, 2013 | ATP-dependent Clp protease proteolytic subunit (Bacillus subtilis (strain 168)), P80244; active means well fitted falling curve with a large enough effect; inconclusive means small, poorly fitted or top-dose-only effect; inactive means no such curve, though single readings can be large or run the other way; further: potency means the concentration at half of the fitted maximal effect; the source files actives as falling curves though it sought activators and does not explain the sign; nearly all actives have a fitted effect of over 65% in size
Target sequence (P80244 whole entry, looked up): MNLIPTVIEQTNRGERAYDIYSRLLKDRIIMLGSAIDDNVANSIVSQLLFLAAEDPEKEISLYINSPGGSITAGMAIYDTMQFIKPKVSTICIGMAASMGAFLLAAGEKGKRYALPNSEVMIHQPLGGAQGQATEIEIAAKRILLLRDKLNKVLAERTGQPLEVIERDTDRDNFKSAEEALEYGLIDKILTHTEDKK
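ClpP 10 microg/mL final, pH 8 Tris/KCl buffer with BSA, glycerol, Tween-20; compound pinned in; FRET-FV substrate; RT 20 min; Ex320/Em430; ΔFRET vs ADEP 5.8 microM, DMSO, no enzyme.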
D3 antag: blocks the human D3 dopamine receptor | P35462 | D3R cells, DiscoveRx beta-arrestin luminescence, antagonist mode; stronger effect = lower value | max response, negative = inhibition, % | 360,000 tested, 2.5% active | AID 652054; in the data active means max response below about -50%; inconclusive means no clear call, values can overlap the other calls; further: on the % scale 0 is the no-effect control and ±100 the full control effect
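Cells expressing the human receptor were seeded at 1500 cells/well, incubated overnight at 37 degrees C in 5% CO2, then exposed to library compounds with dopamine controls for 90 minutes at 37 degrees C before luminescent detection.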
IL1B secr inh: blocks inflammasome-driven IL-1 beta release. THP-1 LPS/ATP IL-1B secretion, AlphaLISA, 16 h; stronger effect = lower value. activity change, % at 57.5 µM. 360,000 tested, 4.7% active. AID 743279; in the data active means activity change below about -50%; inconclusive means mostly about -30% to -49%; further: on the % scale 0 is the no-effect control and ±100 the full control effect
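Secreted IL-1B measured by AlphaLISA bead assay after 16 h compound exposure of THP-1 cells; compounds (final up to 57.5 uM) added 1 h before LPS (250 ng/mL) and ATP (1.25 mM) stimulation; lower signal means less secretion.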
DT40 TDP1 no CPT: qHTS for Inhibitors of human tyrosyl-DNA phosphodiesterase 1 (TDP1): qHTS in cells in absence of CPT; DT40 Tdp1-/- hTDP1 cells, no CPT, ATP luminescence, 48 h; Potency, µM (doses to about 46.2 µM), inactives show at the highest dose activity change, negative = growth inhibition, most hits filed as inhibitors; AID 686978, 2013; 420,000 tested, 15% active; further: potency means the concentration at half of the fitted maximal effect; on the % scale 0 is the no-effect control and ±100 the full control effect; nearly all actives have a fitted effect of over 55% in size
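Compound effects on proliferation are scored in DT40 Tdp1-/-;hTDP1 cells in the absence of CPT. ATP levels (CellTiter-Glo luminescence) are recorded after a ≥48 hr, 37 °C incubation.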
* hit, by the source's call; ? = inconclusive; · = not tested or not shown; ! = not active in a repeat. A selection: hits, their analogues and other compounds. The true share with any hit is near 21%. Unless noted, the call rests on the fitted dose curve; in most records, active means well fitted inhibition curve with a large enough effect; inconclusive means small, poorly fitted or top-dose-only effect; inactive means flat fitted curve, though single readings scatter.

SMILES | DRD3 agonist | TDP1 cell CPT | ClpP mod | D3 antag | IL1B secr inh | DT40 TDP1 no CPT
CCOc1ccc(NC(=O)c2oc3ccccc3c2NC(=O)Cc2cccc(C)c2)cc1 | 7 | -28% | -1% | · | · | ?
CCOC(=O)c1ccc(CN2C(=O)c3ccccc3S2(=O)=O)cc1 | -4 | -4% | · | 19 | 35 | -5%
CN(C)c1ccnc2sc(C(=O)c3ccc(Br)cc3)c(N)c12 | -7 | 0% | · | -22 | ? | -25%
O=C(CCNS(=O)(=O)c1ccc2c(c1)CCN2C(=O)C1CC1)N1CCN(c2cccc(C(F)(F)F)c2)CC1 | -8 | 2.1µM* | 1% | · | · | 1.6µM*
Cn1c(=O)c2c(SCC(=O)N3CCN(c4ccccc4)CC3)nc(C3CC3)nc2n(C)c1=O | 2 | 13µM* | -2% | 16 | 0 | 7.3µM*
CC(Sc1nc(N(C)C)nc(N2CCOCC2)n1)C(=O)Nc1ccccc1 (configuration not stated) | -1 | -26% | 2% | -2 | 9 | 7.3µM*
Cc1cccc(NC(=O)CNC(=O)c2cc(S(=O)(=O)N(C)C)ccc2N2CCCC2)c1C | 16 | -22% | -17% | -17 | -19 | ?
Cc1ccccc1NC(=O)NCCCCc1ccccc1 | -2 | ? | 2% | 1 | ? | ?
Cc1cccc(C)c1-n1c(C)cc(/C=N\Nc2ccc([N+](=O)[O-])cn2)c1C | -13 | ? | 2% | ? | -22 | 15µM*
CCCCn1c(SCC(=O)c2ccccc2)nc2ccsc2c1=O | 59* | ? | 0% | 27 | -59* | 18µM*
CC(C(=O)NCc1ccc(Cl)cc1)n1ccc2cc(S(=O)(=O)N3CCCCCC3)ccc21 (configuration not stated) | -6 | ? | -7% | · | · | 18µM*
COC(=O)C1=C(C)NC(=O)CC1c1cccc(Cl)c1Cl (configuration not stated) | 4 | ? | 1% | -20 | 35 | ?
CC1CCCCN1S(=O)(=O)c1ccc2c(c1)C(C)(C)C(=O)N2C (configuration not stated) | 4 | -22% | -1% | -21 | -5 | -19%
Cc1cccc(NC(=O)c2cc(-c3ccco3)nc3ccccc23)n1 | 5 | 21µM* | 22µM* | 85 | 5 | 18µM*
COc1ccc(C(=O)Nc2nc(CC(=O)NCCc3ccccc3OC)cs2)cc1 | 7 | ? | 0% | 48 | 6 | ?
Cn1c(=O)[nH]c(=O)c2c1nc(N1CCCC1)n2CC(O)COc1ccccc1 (configuration not stated) | -3 | -15% | -5% | -12 | 19 | -14%
Cn1cccc1C(=O)N1CCC2(CCCN(c3ccccn3)C2)CC1 | · | -10% | · | · | · | ?
Cc1ccc(-n2ncc(C(=O)NCCCN3CCCCC3)c2C2CCN(C(=O)OC(C)(C)C)CC2)c(C)c1 | 4 | ? | 1% | · | · | ?
COc1ccc(Cl)cc1NC(=O)CN(C)C(=O)CSc1ccc2c(c1)OCCO2 | -5 | ? | 0% | -1 | 12 | -17%
Cc1ccc(N(C(=O)c2ccco2)C(C(=O)NC2CCCC2)c2ccco2)c(C)c1 (configuration not stated) | -4 | -27% | · | -2 | -4 | ?
CC(=O)NCCNc1nc2cc(-c3ccc(C)cc3)sc2c(=O)n1C | -13 | -24% | -16% | -14 | 47 | -27%
CSc1nc(N)c(C(=O)N(c2ccccc2)c2ccccc2)s1 | 5 | ? | -2% | 20 | 2 | ?
CCOc1ccc(CCNC(=O)c2ccc3[nH]c(C)c(C)c3c2)cc1 | -9 | ? | -17% | · | · | 21µM*
CCCNC(=O)C/C(C)=N/NC(=O)COc1ccc(C)cc1Br | -2 | 1% | -1% | 45 | 18 | -29%
CCOC(=O)c1cnc(-c2ccccc2)nc1Oc1ccc(OC)cc1 | -4 | -1% | 2% | 19 | 6 | 17%
SMILES | DRD3 agonist | TDP1 cell CPT | ClpP mod | D3 antag | IL1B secr inh | DT40 TDP1 no CPT
COc1ccccc1NC(=O)c1ccccc1N(Cc1ccccc1)S(C)(=O)=O | -7 | ? | 1% | -4 | -2 | ?
COCC(=O)Nc1cc(C(=O)N2CCC(c3ccccc3)CC2)cc2nc(-c3ccccc3)n(C)c12 | · | 16µM* | · | · | · | ?
COc1ccc(C(=O)COC(=O)CNC(=O)c2ccc(OC)cc2)cc1 | -6 | 4% | · | 7 | 41 | -3%
CSc1ccc(CSCC(=O)N2CCN(S(=O)(=O)c3ccc(C)cc3C)CC2)cc1 | 2 | 26µM* | -4% | 3 | -29 | ?
CCC1CCCCN1S(=O)(=O)c1ccc2c(c1)CCN2C(C)=O (configuration not stated) | -6 | ? | 1% | -1 | 5 | -18%
COc1ccc(CNC(=O)COC(=O)c2c(NC(C)=O)sc(C)c2C)cc1OC | -4 | ? | -11% | 3 | ? | 23µM*
COc1cc(CNc2ccc3[nH]c(=O)[nH]c3c2)cc(Br)c1OCC(=O)NC(C)(C)C | 28 | ? | 82% | -10 | -68* | ?
Cc1c(C(=O)NCCc2ccccn2)cnn1-c1nccc(-c2cccs2)n1 | · | -12% | · | · | · | -17%
COC(=O)c1c(-c2ccc(Cl)cc2)noc1N1CCN(c2cccc(C(F)(F)F)c2)CC1 | 95* | 15µM* | -4% | · | · | 23µM*
CCN(CC)S(=O)(=O)c1ccc2c(c1)N(CC(=O)Nc1ccc(Cl)cc1)C(=O)C1CCCN21 (configuration not stated) | -3 | ? | -5% | · | · | ?
COc1ccc(NC(=O)/C=C/c2ccc(OC)c(OC)c2)cn1 | 0 | -21% | -1% | 13 | -8 | ?
O=C(Cc1cccs1)Nc1ccc(-c2nc3ccccc3[nH]2)cc1 | -1 | ? | ? | 10 | -53* | 21µM*
Cc1ccc(-c2nc3c(c(SCc4ccc(Br)cc4)n2)Cc2c(CO)cnc(C)c2O3)cc1 | 2 | -3% | -1% | · | · | -5%
COc1ccc(-c2nc3ccc(Cl)cn3c2Cc2ccsc2)cc1OC | 4 | ? | -25% | 36 | -23 | ?
O=C(N/N=C/c1cccs1)c1cc(-c2cccc3ccccc23)n[nH]1 | -2 | ? | 0% | 14 | -52* | ?
COc1cc(Cl)ccc1OCc1cc(C(=O)N(C)Cc2cccc3cnccc23)no1 | 5 | 15µM* | -4% | 5 | -64* | 12µM*
O=C(O)c1nn(CC(=O)N2CCN(c3ncc(C(F)(F)F)cc3Cl)CC2)c(=O)c2ccccc12 | 21 | -25% | · | 22 | -6 | 16µM*
Cc1ccccc1Cn1c(C)c(C(=O)NCc2cccc(Cl)c2)sc1=O | -4 | -27% | -4% | -53* | ? | ?
CC(=O)c1cccc(OCc2cc(C(=O)N(C)Cc3nccs3)no2)c1 | -3 | ? | -1% | 2 | 1 | -33%
O=C(CNC(=O)c1cc2c(n(-c3ccccc3)c1=O)CCCC2=O)c1ccccc1 | -3 | -14% | 28µM* | 5 | -26 | -27%
